Bioassay records as filed in PubChem BioAssay.
BoNT-F LC inh = BoNT/F light chain protease inhibitors, primary screen, biochemical, flow cytometry, MLPCN library | inhibition, % at 10 µM | Botulinum neurotoxin type F light chain protease (Clostridium botulinum) | actives 0.22% (n = 360,000) | Multiplex microsphere protease cleavage assay | AID 588497, 2011; in the data active = inhibition above about 35%, passing the limit was not always enough; inconclusive = no clear call, values can overlap the other calls; also: plate controls were buffer without enzyme for full effect and enzyme alone for no effect
BoNT A protease = BoNT/A light chain protease inhibitors, primary screen, biochemical, flow cytometry, MLPCN library; actives 0.17% (n = 360,000); multiplex microsphere protease substrate cleavage; Botulinum neurotoxin type A light chain protease (Clostridium botulinum A str. ATCC 3502); inhibition, % at 10 µM; in the data active = inhibition above about 30%; inconclusive = no clear call, values can overlap the other calls; also: plate controls were buffer without enzyme for full effect and enzyme alone for no effect
Bead autofluor = compound fluorescence in toxin protease inhibitor counterscreen; compound autofluorescence counterscreen, microsphere flow cytometry; hits give high values; fluorescence intensity (concentration not given with the values); actives 3.1% (n = 360,000); AID 624483; in the data active = fluorescence intensity above about 16000; inconclusive = no clear call, values can overlap the other calls
Anthrax LF prot = Bacillus anthracis LF protease inhibitors, primary screen, biochemical, multiplex microsphere, MLPCN library | Lethal factor (Bacillus anthracis), P15917 | multiplex microsphere protease cleavage assay | inhibition, % at 10 µM | actives 0.12% (n = 360,000) | AID 588501, 2011; in the data active = inhibition above about 30%; inconclusive = no clear call, values can overlap the other calls; also: plate controls were buffer without enzyme for full effect and enzyme alone for no effect
MazEF act = activators of E. coli MazEF toxin-antitoxin RNase, primary screen, biochemical, fluorescence, uHTS. AID 504720, 2011. FAM/BHQ RNA-DNA oligo cleavage fluorescence, 5 h. Endoribonuclease toxin MazF (Escherichia coli (strain K12)), P0AE70. activation, % at 20 µM. actives 0.32% (n = 350,000); in the data active = activation above about 50%
Target sequence (P0AE70 whole entry, looked up): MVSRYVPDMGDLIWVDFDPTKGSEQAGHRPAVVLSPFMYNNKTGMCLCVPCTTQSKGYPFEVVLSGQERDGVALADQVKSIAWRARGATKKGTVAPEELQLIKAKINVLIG
BoNTA LC inh 1 = BoNT/A light chain protease inhibitors, confirmation, biochemical, flow cytometry, cherry pick 1; shares compounds with BoNT-F LC inh; inhibition, % at 10 µM; multiplex microsphere protease assay; AID 602139, 2011; actives 3% (n = 720); in the data active = inhibition above about 32%
BoNT-F LC CP1 = BoNT/F light chain protease inhibitors, confirmation, biochemical, flow cytometry, cherry pick 1. shares compounds with BoNT-F LC inh. multiplex microsphere protease cleavage assay. inhibition, % at 10 µM. 720 tested, under 10 active. AID 602140, 2011
LF protease CP1 = Bacillus anthracis LF protease inhibitors, confirmation, biochemical, multiplex microsphere, cherry pick 1 | shares compounds with BoNT-F LC inh | multiplex microsphere protease cleavage assay | inhibition, % at 10 µM | 720 tested, under 10 active | AID 602142, 2011
The depositor's hits bear a star; ? = inconclusive; . = not tested or not shown. A selection: hits, their analogues and other compounds. The true share with any hit is near 3.7%. Unless noted, no rule for the calls is given here.

SMILES | BoNT-F LC inh | BoNT A protease | Bead autofluor | Anthrax LF prot | MazEF act | BoNTA LC inh 1 | BoNT-F LC CP1 | LF protease CP1
Cc1cc(N)nc(=O)n1C1CC(O)C(CO)O1 (centres undefined) | -6 | 0 | 3601 | -1 | 4 | . | . | .
CC(=O)c1sc2nc(-c3cccs3)ccc2c1N | 17 | 34* | 7582 | 8 | 5 | 24 | 2 | 11
CCNc1nc(NCC)n2c(SCC(=O)Nc3ccc(C)c(C)c3)nnc2n1 | 37* | 16 | ? | 1 | 0 | -1 | -3 | 0
CCn1cc(CNC(=O)c2c(-c3c(Cl)cccc3Cl)noc2C)c(C)n1 | 35* | 4 | 2081 | 2 | -1 | -1 | -6 | -2
Cc1c(Cl)cccc1NS(=O)(=O)c1cccc2nsnc12 | -2 | 1 | 4156 | -2 | 6 | . | . | .
CC(C)N1CCC1(C)C(=O)Nc1nc2ccccc2[nH]1 (centres undefined) | 0 | 0 | 3926 | 2 | . | . | . | .
Cc1cccc(CCNS(=O)(=O)c2ccc(S(=O)(=O)N3CCC(C)CC3)cc2)c1 | 32 | 4 | 8054 | 3 | -3 | 0 | -1 | -1
Cc1onc(-c2c(Cl)cccc2Cl)c1C(=O)NCc1ccccn1 | -6 | -1 | 10814 | -1 | 10 | . | . | .
CCn1c(CCNC(=O)c2ccc(OC)c(OC)c2)nc2ccccc21 | 40* | 2 | 4085 | 1 | -2 | 2 | 3 | 0
Cc1ccc2cc3cc(C(=O)NCCN4CCOCC4)oc3nc2c1 | 35* | 1 | 3441 | 3 | -17 | 0 | -2 | -1
COc1ccc(CNC(=O)CSc2nnc(NC(=O)C3CC3)s2)cc1 | 35* | 0 | 3716 | -2 | 8 | 0 | 0 | 0
CCCCNc1nnc(SCC(=O)c2c[nH]c3ccccc23)s1 | -22 | 54* | 5750 | 20 | -7 | 14 | -21 | 14
Cc1cc(N2CCN(c3ccccc3)CC2)nc(-c2ccccc2)n1 | -9 | -1 | 3486 | -8 | -19 | . | . | .
CCCC(=O)N1CCCC1(C)C(=O)Nc1ccc2nc(C)ccc2c1 (centres undefined) | -3 | 0 | 3878 | -4 | . | . | . | .
Cc1cc(C(=O)CSc2nc3ccccc3n2CCC#N)c(C)n1Cc1cccs1 | -14 | -4 | 12378 | -19 | 19 | . | . | .
COc1ccc(CN2CCN(CC3CC3)CC2CCO)c(C)c1C (centres undefined) | -46 | -1 | 4181 | 43* | 3 | -1 | -3 | -1
COc1cccc(/C=C/c2ccncc2)c1OC | 31 | 1 | 4691 | 1 | 7 | 1 | 0 | 4
CCOc1ccc(N2CC(C(=O)Nc3nnc(C4CCCCC4)s3)CC2=O)cc1 (centres undefined) | 11 | 1 | 3495 | 4 | 2 | . | . | .
N#Cc1ccc(CN2CCN(C(=O)c3cccc(S(=O)(=O)N4CCCCCC4)c3)CC2)cc1 | -7 | -1 | 6324 | -2 | 1 | . | . | .
COc1ccc(CNC(=O)CN(C(=O)CCC(=O)Nc2ccccn2)c2cc(C)ccc2C)cc1 | -7 | -2 | 3145 | 32* | 0 | 1 | -4 | 5
C=CCOc1c(Br)cc(CNCCCN2CCOCC2)cc1OC | -3 | 0 | 2985 | 45* | 8 | 0 | -6 | -1
CC12CCC(=O)N1C(C(=O)NCCN1C(=O)S/C(=C\c3ccc(F)cc3)C1=O)CS2 (centres undefined) | 8 | 3 | ? | -2 | 0 | . | . | .
CSc1nc(Oc2ccc(F)cc2F)cc(C(F)(F)F)n1 | 41* | 1 | 3385 | 3 | 10 | 0 | -8 | -3
COC(=O)CSc1nnc(-c2ccc(S(=O)(=O)N3CCC(C)CC3)cc2)o1 | . | . | . | . | 4 | . | . | .
COC(=O)c1c(NC(=O)c2cccc(S(=O)(=O)N3CCN(C)CC3)c2)sc(C)c1C | -4 | -1 | 5423 | -2 | 4 | . | . | .
SMILES | BoNT-F LC inh | BoNT A protease | Bead autofluor | Anthrax LF prot | MazEF act | BoNTA LC inh 1 | BoNT-F LC CP1 | LF protease CP1
Cc1ccc2nc3c(cc2c1)c(NC(=O)C(C)(C)C)nn3CC(C)C | 15 | 2 | 2974 | 49* | -10 | 1 | 2 | 0
COc1ccc(C(=O)c2sc3nc(C)cc(-c4cccs4)c3c2N)cc1 | 17 | 56* | 3055 | 20 | -159 | 28 | 8 | 14
N#Cc1cccc(C(c2nnnn2C2CCCC2)N2CCCCCC2)c1 (centres undefined) | 32 | 0 | 3317 | -3 | -1 | 2 | 2 | 3
O=C(Nc1ccccc1O)c1cccc(S(=O)(=O)Nc2ccccc2O)c1 | -9 | 0 | 6544 | 4 | 6 | -2 | -21 | -2
COCCN(C(=O)c1ccccc1)c1nnc(-c2cccnc2)s1 | 36* | 2 | 4193 | 5 | 0 | 1 | -2 | 1
COc1ccc(Nc2nc(-c3cccs3)nc3ccccc23)cc1S(=O)(=O)N1CCOCC1 | -6 | 0 | 6101 | -2 | -9 | . | . | .
CCOC(=O)C1CCN(C(c2cc3c(C)ccc(C)c3[nH]c2=O)c2nnnn2C2CCCCC2)CC1 (centres undefined) | 109* | 15 | 38836* | 10 | -6 | 1 | -3 | 0
O=C(c1nn2c(C(F)(F)F)cc(-c3cccs3)nc2c1Br)N1CCCc2ccccc21 | 18 | 47* | 2108 | 19 | -2 | 7 | -2 | 6
O=C(NC(=S)N1CCCC(C(F)(F)F)C1)c1ccc(F)cc1 (centres undefined) | 5 | 2 | 5382 | 1 | 7 | . | . | .
O=C(NCc1ccccc1)Nc1nnc([C@@H]2C[C@H](O)[C@@H](CO)O2)s1 | -4 | 0 | 3413 | -3 | . | . | . | .
Cc1cccc2cc(C(c3nnnn3C3CCCC3)N3CCOCC3)c(=O)[nH]c12 (centres undefined) | -2 | ? | 21873* | 0 | 1 | -3 | -5 | -4
O=C(Cc1ccc(Cl)cc1)NC1CCCCCC1 | 40* | -3 | 3892 | 12 | -1 | 0 | -4 | -3
O=C(CSc1nncn1-c1ccccc1)c1c[nH]c2ccccc12 | -14 | 53* | 4658 | 15 | 3 | 10 | -14 | 12
Cc1ccc(C(=O)Nc2ccc(O)cc2C(=O)O)cc1 | 33 | 4 | 8453 | 2 | 4 | 3 | 1 | -4
COc1cc(CC(NC(C)=O)C(=O)NC2CCN(C(=O)c3ccc(C)cc3)CC2)cc(OC)c1 (centres undefined) | 43* | 0 | 2861 | 5 | 10 | -1 | -5 | 0
COc1ccc(CN(Cc2ccccn2)C(=O)CN2C(=O)COc3ccccc32)cc1 | -6 | 0 | 10073 | 2 | 4 | . | . | .
Cc1ccc(NC(=O)c2ccccc2Cl)c(Cl)c1 | . | . | . | . | 8 | . | . | .
